The source made the active and inactive calls.
Key:
[1] = compounds binding Alexa647 anti-His antibody – biochemical, small-molecule microarray, 635 nm fluorescence, artefact control for SMM control protein annotation, primary screen (AID 1128); details: higher = more signal;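 further: score merges feature fluorescence with signal-to-noise for each printed compound spot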
[2] = tested on: Human papillomavirus type 1a E7 protein (residues 1-88); assay: HPV1a E7 small-molecule binders, primary screen, biochemical, small-molecule microarray, residues 1-88, 635 nm (AID 1129); details: small-molecule microarray binding, fluorescence 635 nm; higher = more signal
[3] = target: Focal adhesion kinase 1 (Homo sapiens) (UniProt Q05397); assay: PTK2 protein binding on printed compound slides – biochemical, small-molecule microarray, 635/667 nm fluorescence, BSA, DTT, primary screen (AID 1130); details: 635 nm fluorescence, higher = more signal;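 further: composite of spot emission at 667 nm and signal to noise over triplicate slides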
Chain of Focal adhesion kinase 1 (Homo sapiens) (Q05397 whole entry, looked up): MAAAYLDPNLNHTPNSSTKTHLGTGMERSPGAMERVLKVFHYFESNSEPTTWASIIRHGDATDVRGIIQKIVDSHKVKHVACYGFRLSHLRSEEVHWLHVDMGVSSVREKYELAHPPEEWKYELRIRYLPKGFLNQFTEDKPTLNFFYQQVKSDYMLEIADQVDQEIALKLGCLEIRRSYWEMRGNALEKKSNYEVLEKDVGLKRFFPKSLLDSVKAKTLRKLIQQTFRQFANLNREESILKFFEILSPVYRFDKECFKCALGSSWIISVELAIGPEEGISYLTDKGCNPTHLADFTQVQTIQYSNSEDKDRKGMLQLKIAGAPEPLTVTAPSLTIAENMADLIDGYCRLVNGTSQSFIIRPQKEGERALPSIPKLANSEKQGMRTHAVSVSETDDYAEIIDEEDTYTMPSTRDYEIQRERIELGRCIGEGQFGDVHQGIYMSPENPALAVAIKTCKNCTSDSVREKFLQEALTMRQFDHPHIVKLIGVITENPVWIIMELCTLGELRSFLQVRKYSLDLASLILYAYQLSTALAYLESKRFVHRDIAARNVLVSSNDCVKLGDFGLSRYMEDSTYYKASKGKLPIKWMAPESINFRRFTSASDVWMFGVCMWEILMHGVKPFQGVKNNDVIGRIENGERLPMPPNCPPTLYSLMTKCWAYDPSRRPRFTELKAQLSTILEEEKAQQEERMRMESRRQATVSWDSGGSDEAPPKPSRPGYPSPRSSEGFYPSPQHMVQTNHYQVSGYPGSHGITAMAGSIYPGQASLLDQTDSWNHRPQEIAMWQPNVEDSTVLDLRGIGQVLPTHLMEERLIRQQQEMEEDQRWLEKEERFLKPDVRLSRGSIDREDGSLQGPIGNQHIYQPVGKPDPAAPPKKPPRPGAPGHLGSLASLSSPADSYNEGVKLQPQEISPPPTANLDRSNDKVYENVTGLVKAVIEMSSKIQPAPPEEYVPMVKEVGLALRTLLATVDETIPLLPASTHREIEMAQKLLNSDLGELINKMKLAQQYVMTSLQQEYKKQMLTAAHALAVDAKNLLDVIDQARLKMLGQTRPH

[4] = tested on: Fibrinogen (Alexa647-labelled); assay: Alexa647-fibrinogen binding to printed small molecules – biochemical, small-molecule microarray, 635/667 nm fluorescence, artefact control for SMM control-protein annotation, profiling panel (AID 1131); details: fibrinogen-A647 binding fluorescence, higher = more signal;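 further: z-score merges 667 nm fluorescence with per-spot signal-to-noise over triplicate slides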
[5] = target: Follistatin (Homo sapiens) (UniProt P19883); assay: FST protein binding to printed compounds – biochemical, small-molecule microarray, 635/667 nm fluorescence, primary screen (AID 1132); details: 635 nm fluorescence, higher = more signal
Chain of Follistatin (Homo sapiens) (P19883 whole entry, looked up): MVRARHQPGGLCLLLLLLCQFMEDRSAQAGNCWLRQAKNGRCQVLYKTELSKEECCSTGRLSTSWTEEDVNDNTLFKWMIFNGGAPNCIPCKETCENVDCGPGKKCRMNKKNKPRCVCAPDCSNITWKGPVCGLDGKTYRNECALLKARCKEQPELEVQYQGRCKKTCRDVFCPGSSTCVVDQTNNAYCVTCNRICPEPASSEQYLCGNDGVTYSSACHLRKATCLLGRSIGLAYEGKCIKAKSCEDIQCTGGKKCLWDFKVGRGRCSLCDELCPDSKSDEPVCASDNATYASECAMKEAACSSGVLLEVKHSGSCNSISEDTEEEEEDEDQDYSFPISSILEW

[6] = target: Fibroblast growth factor 2 (Homo sapiens) (UniProt P09038); assay: basic fibroblast growth factor binding to printed compounds – biochemical, small-molecule microarray, 635/667 nm fluorescence, primary screen (AID 1133); details: FGF2, fluorescence 635/667, higher = more signal
Chain of Fibroblast growth factor 2 (Homo sapiens) (P09038 whole entry, looked up): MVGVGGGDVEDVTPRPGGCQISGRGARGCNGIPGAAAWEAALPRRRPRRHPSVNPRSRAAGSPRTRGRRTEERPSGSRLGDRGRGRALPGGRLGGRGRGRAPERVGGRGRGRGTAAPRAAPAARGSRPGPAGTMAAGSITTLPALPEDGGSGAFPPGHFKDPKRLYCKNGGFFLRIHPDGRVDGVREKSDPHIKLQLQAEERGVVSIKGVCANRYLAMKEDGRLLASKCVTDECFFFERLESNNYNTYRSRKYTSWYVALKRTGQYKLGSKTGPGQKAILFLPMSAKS

[7] = JC-1 mitochondrial potential readout, lung cancer cells – cell-based, A549, JC-1 fluorescence, basal, 24 h, 100 nL, profiling panel (AID 1138); details: higher = more signal;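 further: A549 lung adenocarcinoma cells under basal conditions with no added stimulus; test concentration not given here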
Lefty1 = Lefty1 protein binding to printed compounds – biochemical, small-molecule microarray, 635/667 nm fluorescence, primary screen (AID 1139); details: fluorescence 635/667, higher = more signal
[8] = tested on: wheat germ agglutinin (Triticum aestivum), Alexa647-labelled; assay: Alexa647-WGA lectin binding to printed small molecules – biochemical, small-molecule microarray, 635/667 nm fluorescence, artefact control for SMM control-protein annotation, profiling panel (AID 1140); details: WGA-A647 binding, 635 nm fluorescence, higher = more signal;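 further: score merges 667 nm feature emission with signal to noise over triplicate slides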
[9] = target: Luciferin 4-monooxygenase (Photinus pyralis) (UniProt P08659); assay: inhibition of purified Photinus pyralis luciferase – biochemical, luminescence, purified enzyme, 2006 set, primary screen (AID 1141); details: purified firefly luciferase, SteadyGlo luminescence, 30 min; higher = more signal, called active from +8 up or from −8 down;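 further: cell-free assay with purified firefly luciferase at 100 ng per well in PBS; test concentration not given here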
Chain of Luciferin 4-monooxygenase (Photinus pyralis) (P08659 whole entry, looked up): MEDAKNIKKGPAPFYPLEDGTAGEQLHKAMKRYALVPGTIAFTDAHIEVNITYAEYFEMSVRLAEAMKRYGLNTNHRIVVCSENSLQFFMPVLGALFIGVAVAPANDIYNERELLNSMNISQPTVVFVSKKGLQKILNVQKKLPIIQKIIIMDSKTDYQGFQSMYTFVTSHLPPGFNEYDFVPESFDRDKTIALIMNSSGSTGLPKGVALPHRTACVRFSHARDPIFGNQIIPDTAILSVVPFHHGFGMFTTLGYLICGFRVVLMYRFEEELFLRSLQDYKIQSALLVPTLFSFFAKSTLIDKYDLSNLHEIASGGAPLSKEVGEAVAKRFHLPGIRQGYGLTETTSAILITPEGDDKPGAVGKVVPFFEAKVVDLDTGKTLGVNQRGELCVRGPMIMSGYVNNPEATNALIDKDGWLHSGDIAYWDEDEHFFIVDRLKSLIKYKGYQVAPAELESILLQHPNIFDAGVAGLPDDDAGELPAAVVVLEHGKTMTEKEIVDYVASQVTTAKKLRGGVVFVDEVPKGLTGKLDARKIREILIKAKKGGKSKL

Row | Compound | composite z-score [1] | composite z-score [2] | composite z-score [3] | composite z-score [4] | composite z-score [5] | composite z-score [6] | z-score [7] | composite z-score (Lefty1) | composite z-score [8] | z-score [9]
1 | C=CCC(OC(C)=O)[C@@H]1[C@@H](N(Cc2cc3ccccc3o2)C(=O)c2ccc(-c3ccccc3)cc2)c2cc(OCCCO)ccc2N1C(=O)Cc1ccc(OC)cc1 (stereo not given in full) | -0.289 | -0.27 | -0.19 | 0.457 | 0.453 | 0.245 | 0.64 | 0.16 | 0.307 | -0.189 (inactive)
2 | Cc1ccc([C@H]2C(C(=O)O)=C[C@@H](C(C)(C)C)N2S(=O)(=O)c2ccc(C)cc2)cc1 | 1.28 | 1.24 | 0.664 | 0.999 | 0.802 | 0.557 | -0.918 | 0.367 | 1.3 | 1.48 (inactive)
3 | CCCCC(=O)N(CCN1CCOCC1)[C@@H]1CC(C(=O)NCCO)=C[C@H](Oc2c(I)cc(CO)cc2OC)[C@H]1O | 0.438 | 0.358 | -0.444 | -0.0237 | 0.328 | 0.902 | 0.809 | 0.612 | 0.0626 | -0.658 (inactive)
4 | COc1ccc([Si](C)(C)[C@@H]2[C@@H](CCn3cc([C@H](O)c4ccccc4)nn3)O[C@]3(C(=O)N(c4ccccc4)c4ccccc43)[C@H]2C)cc1 | -0.684 | 0.386 | 0.474 | -0.308 | 0.586 | 0.184 | 0.00801 | 0.424 | -0.348 | 0.389 (inactive)
5 | COc1cc2c(cc1O)C(c1ccc(CN3CCCC3)cc1)N(C)CC2 (stereo not given) | -1.52 | -2.03 | -0.489 | 0.109 | -0.843 | -0.324 | 0.563 | -1.17 | 0.434 | -0.831 (inactive)
6 | CCCCC(=C=CC[C@H](O)c1ccc(OCCO)cc1)C[C@H](O)COCc1ccccc1 | 0.522 | 0.0648 | 0.477 | -0.56 | 0.163 | 0.501 | 2.19 | 0.235 | -0.0019 | -1.22 (inactive)
7 | COCCOC(=O)N1C(=O)[C@@]2(c3ccccc31)[C@H](c1ccc(OCCO)cc1)N1[C@H](c3ccccc3)[C@H](c3ccccc3)OC(=O)[C@H]1[C@@H]2C(=O)N1CCCCCCC1 | 3.91 | 1.37 | 4.76 | 0.995 | 1.55 | 1.99 | -1.75 | 1.92 | 1.76 | -0.659 (inactive)
8 | COCCOC(=O)N1C(=O)[C@@]2(c3cc(C#CCCO)ccc31)[C@H](c1ccccc1OCCO)N1[C@H](c3ccccc3)[C@H](c3ccccc3)OC(=O)[C@H]1[C@@H]2C(=O)N1CCCCCCC1 | 1.35 | 1.17 | 0.624 | 0.857 | 1.39 | 1.58 | -0.383 | 1.65 | 1.14 | -0.0558 (inactive)
9 | [N-]=[N+]=Nc1ccccc1C[C@@]1(C(=O)O)N=C(c2ccc(OCCCO)cc2)O[C@@H]1c1ccccc1N=[N+]=[N-] | 2.68 | 1.25 | 0.968 | 0.963 | 0.46 | -0.606 | 0.125 | -0.817 | 1.44 | -5.43 (inactive)
10 | C=CCC(OC(C)=O)[C@@H]1[C@@H](N(Cc2ccc(-c3cccc(C(F)(F)F)c3)o2)C(=O)Cc2ccc(OC)cc2)c2cc(OCCCO)ccc2N1C(=O)Cc1ccc2ccccc2c1 (stereo not given in full) | 0.083 | -1.39 | -0.368 | 0.226 | 0.131 | -0.501 | -0.451 | -0.27 | -0.0571 | 0.149 (inactive)
11 | [N-]=[N+]=Nc1ccccc1[C@@H]1OC(c2ccc(OCCCO)cc2)=N[C@]1(Cc1ccccc1)C(=O)NCc1ccccc1 | 1.27 | 1.17 | 0.763 | 0.798 | 0.852 | 0.409 | -1.63 | 0.491 | 1.36 | -5.74 (inactive)

Reference: PubChem BioAssay
